PINK1 expr mod = PINK1 expression modulation. PINK1 immunofluorescence, high-content cytometry, 24 h. Potency, µM (titrated, usually from 76.6 µM), usual class: activators. 410,000 compounds, 0.2% hits; active means well fitted activation curve with a large enough effect; inconclusive means small, poorly fitted or top-dose-only effect; cell line not stated here; further: nearly all actives have a fitted effect of over 65% in size
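Decision-based qHTS: stable cells, 24 h exposure to five compound concentrations, CCCP as control. Fixed cells stained for PINK1 plus nuclear, mitochondrial and cell markers, cytometer read.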
S2 tox = reduces viability in counter-screen for ATXN expression inhibitors | S2 cells (HEK-293 line with an ATXN2-luciferase reporter) viability, CellTiter-Fluor protease fluorescence, 24 h | Potency, µM (top dose mostly 56.7 µM), usual class: cytotoxic | 400,000 compounds, 0.49% hits | AID 651635; further: nearly all actives have a fitted effect of over 40% in size
MCF10A rerep = DNA re-replication induction in MCF 10a cells; MCF 10A DNA re-replication, Hoechst nuclear intensity, 48 h; Potency, µM (doses to about 46.1 µM), actives largely listed as activators; 350,000 compounds, 2.9% hits; further: nearly all actives have a fitted effect of over 50% in size
SW480 rerep = inducers of DNA re-replication in SW480 colon cancer cells. SW480 DNA re-replication, Hoechst DNA content imaging, 48 h. Potency, µM (titrated, usually from 46.1 µM), usual class: activators. 340,000 compounds, 1.8% hits; further: nearly all actives have a fitted effect of over 55% in size
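Hoechst fluorescence of nuclei (405 nm excitation, 500-530 nm emission) measured by plate-scanning imager after 48 hr compound exposure at 37 C; re-replication scored as increased number of nuclei with elevated intensity.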
ATXN2 expr inh = reduces ATXN2 reporter expression in HEK-293 cells. HEK-293 ATXN2-luciferase reporter, luminescence, 24 h. Potency, µM (titrated, usually from 57 µM), most hits filed as inhibitors. 360,000 compounds, 0.72% hits; further: nearly all actives have a fitted effect of over 55% in size
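qHTS (up to 57 uM final) was run with 24 h compound exposure of reporter cells at 37 °C. Each well was multiplexed: SteadyGlo luminescence measured ATXN2-luciferase expression after a fluorogenic Gly-Phe-AFC viability readout (25 uM final).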
IL-1B inflam inh = blocks inflammasome-driven IL-1 beta release | THP-1 LPS/ATP IL-1B secretion, AlphaLISA, 16 h; stronger effect = lower value | activity change, % at 57.5 µM | 360,000 compounds, 4.7% hits | AID 743279; in the data active means activity change below about -50%; inconclusive means mostly about -30% to -49%
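THP-1 cells pretreated 1 hr with compounds (up to 57.5 uM final), then stimulated with LPS (250 ng/mL final) plus ATP (1.25 mM final); secreted IL-1B measured by AlphaLISA after 16 hr, decreased signal indicating inhibition.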
Hits are given with their value; 0 = inactive; ? = inconclusive; - = not tested or not shown; ! = not confirmed by another sample; [ ] = dose if it differs, or a comment. Hits are enriched below; roughly 7.1% of the tested compounds scored in any of these assays. Unless noted, the call rests on the fitted dose curve; in most records, active means well fitted curve in the direction sought with a large enough effect; inconclusive means small, poorly fitted or top-dose-only effect, or another doubt; inactive means no such curve, though single readings can be large; an effect the other way counts as inactive or inconclusive.

SMILES	PINK1 expr mod	S2 tox	MCF10A rerep	SW480 rerep	ATXN2 expr inh	IL-1B inflam inh
O=C(CSc1nnc(-c2ccccc2)n1-c1ccccc1)c1cccs1	0	0	?	0	0	0
CC(=O)n1cc([C@H]2C=C(C(=O)N3CCN(Cc4ccccc4)CC3)O[C@@H](OCCCCO)C2)c2ccccc21	0	?	0	0[9.22 µM]	0	0
CC(C)(C)NCc1cc(Cl)ccc1OCc1cccs1	0	0	0	-	0	0
Cc1ccc(CNC(=O)Nc2ccc3c(c2)N(C)C(=O)CS3)cc1	0	0	0	0	0	0
COc1cc(/C=C(/C#N)c2nc3ccccc3[nH]2)ccc1OCC(=O)Nc1ccccc1C(C)C	?	-	2.91µM	?	?	0
COC(=O)Cc1ccc(NC(=O)c2ccc(NC(=O)c3ccco3)cc2)cc1	0	0	0	0	0	-88.3
Cc1cc(S(=O)(=O)N2CCN(c3ccc(F)cc3)CC2)ccc1-n1cnnn1	0	0	0	0	0	0
CO[C@H]1CN(C)C(=O)c2ccc(NC(=O)C3CCC3)cc2OC[C@H](C)N(Cc2ccc(F)cc2)C[C@@H]1C	-	-	-	-	-	-70
O=C(OCC(=O)N1CCCC1=O)c1nc(Cl)c(Cl)c(Cl)c1Cl	0	31.6µM	?	?	?	-95.0
CCN(CC)c1ccc(N=Cc2cc(Br)ccc2O)cc1	0	0	?	10µM	?	0
CC1CCN(S(=O)(=O)c2ccc3c(ccn3CCC(=O)NCc3ccccc3F)c2)CC1	0	0	-	-	0	-
Cc1ccc(-n2ncc(C(=O)NCCc3c[nH]c4ccccc34)c2C2CCN(C(=O)OC(C)(C)C)CC2)cc1C	0	0	-	-	0	-
COc1ccc(OC)c(CNC(=O)c2nn(C)c3c2CSc2ccccc2-3)c1	0	-	-	-	-	-
Cc1nc2cc(C(=O)OCC(=O)NC3CCS(=O)(=O)C3)ccc2n1-c1ccccc1 (centres undefined)	0	0	0	0	0	0
COc1ccccc1C(=O)N1CCN(c2cccc(C(F)(F)F)c2)CC1	0	0	11µM	23µM	0	0
COc1cc2c(cc1OC)C(c1ccccc1)CN(C)CC2 (centres undefined)	-	-	0	0	-	-
CCCc1c(-c2cccc(Br)c2)ncn1Cc1ccccc1OC	0	?	-	-	0	0
O=C(c1ccc(F)cc1)c1cn(Cc2ccccc2)c2cc3c(cc2c1=O)OCO3	0	0	-	-	0	-
Cc1oc2ncn(CC(C)C)c(=O)c2c1C(=O)Nc1cccc(C(F)(F)F)c1	0	0	-	-	0	-
Cc1ccc(S(=O)(=O)N2CC3(O)CN(C(=O)OC(C)C)N(C(=O)OC(C)C)CC3(OC(=O)Nc3cccs3)C2)cc1 (centres undefined)	0	?	-	-	0	-80
Cc1ccc(C2=NNC(=O)C(c3ccc(Cl)cc3)C2)cc1 (centres undefined)	0	0	0	0	0	0
COc1cc(OC)c2c(c1)C(=O)OC2c1cc(OC)c(OC)cc1C (centres undefined)	0	-	-	-	-	-
Cc1ccccc1/C=N/Nc1ncnc2nc[nH]c12	0	0	0	18.4µM	-	0
COc1ccc(C(=O)N/N=C(\c2ccccc2)c2ccccn2)cc1	0	10µM	?	?	3.2µM	0
O=C(CCCn1c(=O)c2ccccc2n(Cc2ccc(F)cc2Cl)c1=O)NCCc1ccc(Cl)cc1	0	0	-	-	0	-
SMILES	PINK1 expr mod	S2 tox	MCF10A rerep	SW480 rerep	ATXN2 expr inh	IL-1B inflam inh
COc1cc(-c2nnc(SCc3ccccc3Cl)o2)cc(OC)c1OC	0	0	21µM	0	0	-59
O=[N+]([O-])c1ccc(Sc2nccn2Cc2ccccc2)c([N+](=O)[O-])c1	0	?	20.6µM	?	0	-108.4
Cc1cc(C)cc(N(C(=O)c2cc3ccccc3oc2=O)C2C=CS(=O)(=O)C2)c1 (centres undefined)	0	0	0	0	0	-67.2
CCn1c(SCC(=O)Nc2cccc(Cl)c2)nnc1-c1nonc1NC(C)=O	0	-	-	-	0	-
Nc1c(Cl)c(Cl)nc(C(=O)OCC(=O)N2CCCC2=O)c1Cl	0	0	0	0	0	0
Cc1nn(C(C)C(=O)NCc2ccco2)c(C)c1[N+](=O)[O-] (centres undefined)	0	?	0	0	-	0
O=Nc1c(O)n(Cc2c(Cl)cccc2Cl)c2ccccc12	0	0	?	?	0	?
COC(=O)/C(N=Nc1cccc(C(F)(F)F)c1)=C(\C)O	0	0	0	0	0	0
COC(=O)[C@@H]1CCCN1C(=O)c1c(OC)cc(=O)n2c1CCN(Cc1cc(OC)ccc1F)CC2	0	0	-	-	-	-
COc1cccc(C(=O)NNC(=O)C(=O)Nc2cccc(Cl)c2C)c1	0	0	0	23µM	0	0
COc1ccccc1NC(=O)C1=C(C)Nc2nc(-c3ccco3)nn2C1c1cccc(C)c1 (centres undefined)	0	0	-	-	0	-
CC(=O)c1ccc(N2CCN(C(=S)Nc3ccc(Oc4ccccc4)cc3)CC2)cc1	0	0	?	0	?	-65.8
COc1ccc(C(=O)N2CCN(C(=O)c3cc(OC)c(OC)c(OC)c3)CC2)cc1	0	0	0	0	0	0
Cc1ccc2sc(N(CCN(C)C)C(=O)c3ccc(S(=O)(=O)N4CC(C)OC(C)C4)cc3)nc2c1C (centres undefined)	0	0	0	0	0	-65
CCc1ccc(OC2(C)CCN(Cc3ccccc3OC(F)F)C2)cc1 (centres undefined)	?	0	-	-	0	0
CCCCNc1c(-c2cccc(SC(C)CC)c2)nc2ccc(Cl)cn12 (centres undefined)	?	0	?	0	0	0
C=CCN(CC=C)CCOc1cccc2ccccc12	0	0	0	0	0	-57
O=C(/C=C/c1ccc(N2CCC(c3ccccc3)=N2)cc1)c1ccccc1	?	-	6.51µM	?	0	-94.2
Cc1ccc2nc3sc(C(=O)N4CCOCC4)c(N)c3cc2c1	0	0	0	0	2.51µM	0
Cc1oc(-c2ccccc2NC(=O)C2CCC2)nc1CNC(=O)c1ccc2ccccc2c1	0	0	-	-	-	-
C/C(=N\NC(=O)c1ccccc1)c1nc2ccccc2n1C	0	0	0	13µM	0	0
O=C(Nc1ccccc1)Nc1ccc(Br)cc1F	0	0	0	0	0	?
O=C(c1ccccc1Cc1ccccc1)N1CCN(S(=O)(=O)c2ccccc2Br)CC1	0	0	?	0	0	-61
COc1ccc(Nc2cc(C(=O)NCCCN(C)Cc3ccccc3)c3ccccc3n2)cc1	0	-	-	-	-	-
CN(C)c1nc(NC(C)(C)C)nc(SCC(=O)Nc2ccccc2)n1	0	-	0	0	0	-104
SMILES	PINK1 expr mod	S2 tox	MCF10A rerep	SW480 rerep	ATXN2 expr inh	IL-1B inflam inh
C=C1C(O)[C@@H]2O[C@]3(CC[C@H](/C=C/C(C)[C@@H]4CC(C)=CC5(O[C@H](C[C@@](C)(O)CO)CCC5O)O4)O3)CC[C@H]2O[C@@H]1C(O)CC(C)[C@H]1OC2(CCCCO2)CCC1C (some centres undefined)	0	?	0	?	0	-100.4
Cc1cc(N2CCOCC2)nc2ccc(NC(=O)CCC(=O)N3CCN(c4cccc(C(F)(F)F)c4)CC3)cc12	0	?	15µM	0	0	-77
O=C(Nc1ccc2c(c1)CCCN2C(=O)c1cccs1)c1ccc(F)c(F)c1	0	25.1µM	-	-	?	-
O=C(c1ccccn1)N1N=C2/C(=C/c3ccc(F)cc3)CCCC2C1c1ccc(F)cc1 (centres undefined)	0	0	?	0	0	-55
CCN(CC)C(=O)c1ccc2nc(-c3ccccc3)c(-c3ccccc3)nc2c1	0	0	0	0	0	0
COc1ccc(-n2c(C)cc(C(=O)COC(=O)c3ccc(O)cc3O)c2C)cc1	?	0	?	0	?	0
